Measured values reported in PubChem BioAssay AID588738 (National Center for Advancing Translational Sciences (NCATS), 2011).
Calls of active or inactive are those of the source. How the calls were made is not given here.

assay: High Content Assay for Compounds that inhibit the Assembly of the Perinucleolar Compartment:Cell Migration SAR; settings: PC3M 3D collagen invasion, Hoechst imaging, 5 d
From the text: The perinucleolar compartment (PNC) is a non-membrane-bound nuclear subdomain that is associated with but structurally distinct from the nucleolus. The PNC is a heritable trait, in which the number of PNCs per cell in daughter cells often mimics that of their mother cells. The PNC is heterogeneous in shape, is stable through interphase, disassembles during mitosis, and reassembles in early G1. The PNC is concentrated with newly synthesized RNA polymerase III (pol III) RNAs (MRP RNA, RNAse P H1 RNA, hY RNAs[hY1, 2, 5], Alu RNA, and SRP [7SL] RNA) and RNA binding proteins (nucleolin, PTB, CUG-BP, KSRP, Raver1, Raver2, and Rod). […] In collaboration between Sui Huang from Northwestern University and the NCGC, a high content assay was developed and screened. The hits were then tested in follow-up assays. High-content tumor cell migration assays in 3-dimensional extracellular matrices are powerful tools for modeling and understanding the biology of this critical step in the process of metastasis. However, most of the available methods are not amenable to the throughput required by studies of comparative pharmacology or small scale screening. For this reason, we worked with BellBrook Labs(R) to test our compounds in their automated high-content tumor cell invasion assays.[35] […]

**Q.** For N=c1c2c(-c3ccccc3)c(-c3ccccc3)n(Cc3ccccc3)c2ncn1C1CCC(O)CC1 (stereo unspecified), which Potency is on record?
**A.** 3.98 µM (active)
